The Kd is the equilibrium constant for the complex coming apart. A higher Kd goes with lower affinity.

Consider seven molecules from PMC5540273 (PLoS ONE, 2017).
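Also: kd values determined as follow-up on hits from a single-replicate KINOMEscan panel screen.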

This assay concerns T1, MEK5.
T1 construct: gene MAP2K5
On to `Nc1ncnc2occ(-c3ccc4c(c3)CCN4C(=O)Cc3cc(F)ccc3F)c12` [GSK2645446], for which the Kd came to 750 nM.

`COc1cc2ncnc(Nc3cccc(Br)c3)c2cc1OC.Cl` [GI230329] yielded a dissociation constant (Kd) of 700 nM. The value for `CS(=O)(=O)Cc1ccc(Nc2nccc(-c3c(-c4cccc(NC(=O)C5CCCCC5)c4)nn4ncccc34)n2)cc1` [GSK350559] was 35 nM; that for `CS(=O)(=O)CCNCc1nc(-c2ccc3ncnc(Nc4ccc(OCc5ccccc5)c(Cl)c4)c3c2)cs1.Cl` [GW582764] was 700 nM; that for `COC(=O)C(NC(=O)NC1CCN(c2ccnc(Nc3ccc(F)cc3)n2)C1)c1ccccc1` (stereo not shown) [GSK1379712] was 270 nM. In turn, `Cn1cncc1-c1cc2c(Nc3ccc(OCc4ccccc4)cc3)ncnc2cn1` [GW281179] returned a dissociation constant (Kd) of 140 nM. The same measure for `CS(=O)(=O)CCNCc1nc(-c2ccc3ncnc(Nc4ccc5c(cnn5Cc5ccccc5)c4)c3c2)cs1.Cl.Cl` [GW569716]: 43 nM.
